For part of these data: Results with a measured potency or affinity are listed apart. Calls of active or inactive are those of the source. Unless noted, no rule for the calls is given here.
Columns and labels:
[1] = antimalarial activity against Dd2 strain (AID 2302;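 active = growth inhibition above 50% at the single 2 µM test dose, taken to imply half-maximal potency below 2 µM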;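 also: 0% = DMSO untreated growth and 100% = chloroquine plus artemisinin killed control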); details: P. falciparum Dd2 in RBCs, LDH growth readout, 72 h; at 2 µM; stronger effect = higher value
[2] = human hepatoma cell viability loss – ATP luminescence, cytotoxicity control for P. falciparum antimalarial project, primary screen (AID 2303;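 active = inhibition above 50%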;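 also: 0% = DMSO wells and 100% = digitonin-killed cells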); details: HepG2 viability, 24-48 h, at 10 µM, stronger effect = higher value
[3] = target: L-lactate dehydrogenase (Plasmodium falciparum (isolate CDC / Honduras)) (UniProt Q27743); experiment: PfLDH activity inhibition – cell lysate, 3D7 strain, counter-screen for P. falciparum growth inhibition project (AID 2304);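 also: 0% = vehicle and 100% = reference inhibitor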; details: P. falciparum 3D7 crude extract, LDH APAD/NBT absorbance; at 2 µM; stronger effect = higher value
Chain of L-lactate dehydrogenase (Plasmodium falciparum (isolate CDC / Honduras)) (Q27743 whole entry, looked up): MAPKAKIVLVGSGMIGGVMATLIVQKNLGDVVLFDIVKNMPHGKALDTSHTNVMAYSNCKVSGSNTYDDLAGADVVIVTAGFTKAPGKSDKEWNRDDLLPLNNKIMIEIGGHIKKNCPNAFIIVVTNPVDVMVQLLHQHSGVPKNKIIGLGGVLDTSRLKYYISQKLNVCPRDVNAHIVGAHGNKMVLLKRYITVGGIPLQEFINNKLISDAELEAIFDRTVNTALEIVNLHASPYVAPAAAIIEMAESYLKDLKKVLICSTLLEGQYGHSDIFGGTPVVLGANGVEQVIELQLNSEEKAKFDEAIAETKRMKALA

[4] = inhibition of 3D7 malaria parasite growth – strain 3D7 (AID 2306);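 also: 0% = DMSO wells and 100% = chloroquine plus artemisinin control wells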; details: P. falciparum 3D7 erythrocytic growth, LDH absorbance, 72 h; at 2 µM; stronger effect = higher value
[5] = target: Calcium-dependent protein kinase 1 (Plasmodium falciparum (isolate 3D7)) (UniProt P62344); experiment: PfCDPK1 kinase inhibitors, biochemical, TCAMS library (AID 1159585; cut-off not given, nearly all actives have IC50 up to about 0.98 µM;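 also: inhibitors leave more ATP so luminescence rises with inhibition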); details: recombinant PfCDPK1, Kinase-Glo ATP depletion luminescence
Chain of Calcium-dependent protein kinase 1 (Plasmodium falciparum (isolate 3D7)) (P62344 whole entry, looked up): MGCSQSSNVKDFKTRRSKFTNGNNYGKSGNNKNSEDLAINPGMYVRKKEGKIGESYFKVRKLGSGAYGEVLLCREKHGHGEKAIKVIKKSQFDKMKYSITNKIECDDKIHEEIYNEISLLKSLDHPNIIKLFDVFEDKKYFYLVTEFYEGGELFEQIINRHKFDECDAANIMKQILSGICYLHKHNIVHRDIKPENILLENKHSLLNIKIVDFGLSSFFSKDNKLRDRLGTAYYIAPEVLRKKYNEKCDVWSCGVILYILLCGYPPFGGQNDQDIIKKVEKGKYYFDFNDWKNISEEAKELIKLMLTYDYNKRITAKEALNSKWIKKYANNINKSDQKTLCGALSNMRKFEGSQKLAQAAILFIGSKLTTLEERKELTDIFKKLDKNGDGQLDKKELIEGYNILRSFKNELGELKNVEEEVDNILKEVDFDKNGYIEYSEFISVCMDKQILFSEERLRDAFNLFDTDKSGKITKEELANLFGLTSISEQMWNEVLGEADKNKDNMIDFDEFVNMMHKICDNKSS

[6] = target: Plasmodium falciparum protein kinase 6 (PK6, PF3D7_1337100) (UniProt Q8IDW1); experiment: PfPK6 kinase inhibitors, biochemical, TCAMS library (AID 1159586); details: recombinant PfPK6, Kinase-Glo ATP depletion luminescence
Chain of Plasmodium falciparum protein kinase 6 (PK6, PF3D7_1337100) (Q8IDW1 1-305): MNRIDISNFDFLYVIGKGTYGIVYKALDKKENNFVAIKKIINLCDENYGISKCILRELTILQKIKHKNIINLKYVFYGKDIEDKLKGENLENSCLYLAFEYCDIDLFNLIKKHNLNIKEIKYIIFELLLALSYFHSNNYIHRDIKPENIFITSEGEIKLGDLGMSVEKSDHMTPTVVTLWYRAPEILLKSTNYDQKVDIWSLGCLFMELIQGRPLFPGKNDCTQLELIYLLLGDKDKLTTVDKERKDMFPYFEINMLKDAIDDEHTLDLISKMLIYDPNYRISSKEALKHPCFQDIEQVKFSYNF

[7] = target: Protein kinase 7 (PK7), Plasmodium falciparum 3D7 (PF3D7_0213400) (UniProt Q7YTF7); experiment: inhibition of Plasmodium PK7 catalytic activity – biochemical, TCAMS antimalarial set, Kinase-Glo luminescence (AID 1159587); details: recombinant PfPK7, Kinase-Glo ATP depletion luminescence
Chain of Protein kinase 7 (PK7), Plasmodium falciparum 3D7 (PF3D7_0213400) (Q7YTF7 1-343): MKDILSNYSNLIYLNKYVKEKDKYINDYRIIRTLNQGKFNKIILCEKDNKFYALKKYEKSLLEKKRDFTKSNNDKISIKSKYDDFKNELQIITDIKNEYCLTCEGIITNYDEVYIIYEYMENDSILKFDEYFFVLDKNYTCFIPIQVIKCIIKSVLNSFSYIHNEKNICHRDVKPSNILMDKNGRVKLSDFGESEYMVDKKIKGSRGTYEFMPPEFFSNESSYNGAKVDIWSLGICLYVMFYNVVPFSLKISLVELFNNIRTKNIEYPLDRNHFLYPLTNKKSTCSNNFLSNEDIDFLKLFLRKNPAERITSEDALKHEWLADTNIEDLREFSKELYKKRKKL

[8] = target: Calcium-dependent protein kinase 4 (Plasmodium falciparum (isolate 3D7)) (UniProt Q8IBS5); experiment: PfCDPK4 kinase inhibitors, biochemical, TCAMS library (AID 1159588; cut-off not given, nearly all actives have IC50 up to about 0.91 µM); details: recombinant PfCDPK4, Kinase-Glo ATP depletion luminescence
Chain of Calcium-dependent protein kinase 4 (Plasmodium falciparum (isolate 3D7)) (Q8IBS5 whole entry, looked up): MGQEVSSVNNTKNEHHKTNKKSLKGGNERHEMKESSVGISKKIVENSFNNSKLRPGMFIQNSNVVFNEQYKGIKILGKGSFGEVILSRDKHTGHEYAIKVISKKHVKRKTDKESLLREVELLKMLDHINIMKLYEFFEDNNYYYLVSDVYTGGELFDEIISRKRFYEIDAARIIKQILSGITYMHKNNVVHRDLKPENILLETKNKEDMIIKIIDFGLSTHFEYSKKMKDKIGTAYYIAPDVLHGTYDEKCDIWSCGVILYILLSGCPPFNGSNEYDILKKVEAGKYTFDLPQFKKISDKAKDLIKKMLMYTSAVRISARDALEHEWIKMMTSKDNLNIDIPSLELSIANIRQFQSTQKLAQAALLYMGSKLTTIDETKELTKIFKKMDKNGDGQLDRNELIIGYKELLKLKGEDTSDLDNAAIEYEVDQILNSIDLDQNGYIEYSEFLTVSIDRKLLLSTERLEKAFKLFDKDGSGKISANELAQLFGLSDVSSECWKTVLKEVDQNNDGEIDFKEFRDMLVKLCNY

Cc1nnnn1-c1ccc(C(=O)N2CCC3(CC2)CN(Cc2ccc(Cl)c(Cl)c2)C(=O)O3)cc1
active: growth inhibition [1] 99% | growth inhibition [4] 101%
inactive: inhibition [2] 2% | inhibition [3] 2% | outcome [5] | outcome [6] | outcome [7] | outcome [8]

c1ccc2[nH]c(-c3ccc(-c4ccc(CNCC5CCCO5)cc4)s3)nc2c1 (stereo unspecified)
active: growth inhibition [1] 87% | growth inhibition [4] 101%
inactive: inhibition [2] 27% | inhibition [3] 4% | outcome [5] | outcome [6] | outcome [7] | outcome [8]

Cc1[nH]c(C)c(-c2ccc(-c3ccc(F)cc3)nc2)c(=O)c1Br
active: growth inhibition [1] 96% | growth inhibition [4] 97%
inactive: inhibition [2] 15% | inhibition [3] 0% | outcome [5] | outcome [6] | outcome [7] | outcome [8]

COc1ccc2nccc([C@@H](O)CN3CCC(NC(=O)c4cc5c(F)cc(F)cc5[nH]4)CC3)c2n1
active: growth inhibition [1] 74% | growth inhibition [4] 101%
inactive: inhibition [2] 32% | inhibition [3] -3% | outcome [5] | outcome [6] | outcome [7] | outcome [8]

COc1ccc(C(=O)Nc2cc(Br)c3c(c2)CNCC3)cc1Br
active: growth inhibition [4] 97%
inactive: growth inhibition [1] 8% | inhibition [2] 25% | inhibition [3] 7% | outcome [5] | outcome [6] | outcome [7] | outcome [8]

Cc1[nH]c(C)c(-c2ccc(OCc3cc(F)cc(F)c3)nc2)c(=O)c1Br
inactive: inhibition [2] 37% | inhibition [3] -7% | outcome [5] | outcome [6] | outcome [7] | outcome [8]
active: growth inhibition [1] 97% | growth inhibition [4] 98%

COc1ccccc1CCNc1nc(C)cc(N[C@@H](CC(C)C)C(=O)NCc2cccs2)n1
inactive: growth inhibition [1] 31% | inhibition [2] 20% | inhibition [3] 0% | outcome [5] | outcome [6] | outcome [7] | outcome [8]
active: growth inhibition [4] 96%

CN(C)CCCOc1cccc(CCNCc2cccc(Oc3ccc(Cl)cc3)c2)c1
inactive: inhibition [3] -3% | outcome [5] | outcome [6] | outcome [7] | outcome [8]
active: growth inhibition [1] 67% | inhibition [2] 72% | growth inhibition [4] 93%

COc1cccc(-c2csc(C(=O)NCC3CCN(Cc4ccc(C(C)C)cc4)C3)c2)c1 (stereo unspecified)
active: growth inhibition [4] 86%
inactive: growth inhibition [1] 9% | inhibition [2] 35% | inhibition [3] 0% | outcome [5] | outcome [6] | outcome [7] | outcome [8]

O=C(CCC1CCCCC1)NCCNc1cccc2ccccc12
inactive: inhibition [2] 7% | inhibition [3] -1% | outcome [5] | outcome [6] | outcome [7] | outcome [8]
active: growth inhibition [1] 57% | growth inhibition [4] 90%

O=C1COC2(CN1CC1CCN(Cc3ccc(O)c(Cl)c3)C1)c1ccccc1-c1ccccc12 (stereo unspecified)
inactive: inhibition [2] 6% | inhibition [3] 1% | outcome [5] | outcome [6] | outcome [7] | outcome [8]
active: growth inhibition [1] 50% | growth inhibition [4] 93%

COc1ccc(N2CCN(C(CNC(=O)C3CCCCC3)c3ccc4c(c3)OCO4)CC2)cc1 (stereo unspecified)
active: growth inhibition [1] 83% | growth inhibition [4] 92%
inactive: inhibition [2] 1% | inhibition [3] -1% | outcome [5] | outcome [6] | outcome [7] | outcome [8]

CC(=O)Nc1ccc(Cl)c(Cl)c1
active: growth inhibition [1] 98% | growth inhibition [4] 95%
inactive: inhibition [2] 5% | inhibition [3] 9% | outcome [5] | outcome [6] | outcome [7] | outcome [8]

Cn1c(N)c(N=O)c(=O)[nH]c1=O
inactive: inhibition [3] 0% | outcome [5] | outcome [6] | outcome [7] | outcome [8]
active: growth inhibition [1] 82% | inhibition [2] 58% | growth inhibition [4] 97%

CCCCCCN(CCCCCC)CCCCNc1c2ccc(Cl)cc2nc2ccc(OC)cc12
active: growth inhibition [1] 94% | inhibition [2] 65% | growth inhibition [4] 100%
inactive: inhibition [3] 1% | outcome [5] | outcome [6] | outcome [7] | outcome [8]

COC(=O)c1cc(NC(=O)Nc2ccc(Cn3ncc(N4CCCNCC4)c(Cl)c3=O)cc2)cc(C(=O)OC)c1
active: growth inhibition [1] 90% | growth inhibition [4] 96%
inactive: inhibition [2] -3% | inhibition [3] 3% | outcome [5] | outcome [6] | outcome [7] | outcome [8]

O=C(NCCc1ccc(F)cc1)c1ccc(N2CCN(c3ccncc3)CC2)nc1
active: growth inhibition [4] 88%
inactive: growth inhibition [1] 3% | inhibition [2] 1% | inhibition [3] -4% | outcome [5] | outcome [6] | outcome [7] | outcome [8]

O=S(=O)(Nc1cccc(CCN2CCCCC2CCN2CCCC2)c1)c1cccc2ccccc12 (stereo unspecified)
active: growth inhibition [4] 97%
inactive: growth inhibition [1] 6% | inhibition [2] 23% | inhibition [3] 3% | outcome [5] | outcome [6] | outcome [7] | outcome [8]

CS(=O)(=O)N(c1ccccc1)c1cc(C(=O)N[C@@H](Cc2ccccc2)[C@H](O)CNC2CC2)cc(N2CCCC2=O)c1
inactive: inhibition [2] 1% | inhibition [3] 4% | outcome [5] | outcome [6] | outcome [7] | outcome [8]
active: growth inhibition [1] 98% | growth inhibition [4] 100%

Cc1cc(N[C@@H](Cc2ccccc2)C(=O)NC2CCCC2)nc(Nc2ccccc2)n1
inactive: inhibition [2] 3% | inhibition [3] 0% | outcome [5] | outcome [6] | outcome [7] | outcome [8]
active: growth inhibition [1] 82% | growth inhibition [4] 100%

Cc1cccn2c(=O)c3cc(C(=O)NC4CCCCC4)c(=N)n(CCCn4ccnc4)c3nc12
inactive: growth inhibition [1] 8% | inhibition [2] 1% | inhibition [3] -1% | outcome [5] | outcome [6] | outcome [7] | outcome [8]
active: growth inhibition [4] 102%

COc1ccc2nccc(NC(=O)C3CCC(NCc4cnc(SC)c([N+](=O)[O-])c4)CC3)c2n1 (stereo unspecified)
active: growth inhibition [4] 89%
inactive: growth inhibition [1] 44% | inhibition [2] 8% | inhibition [3] 5% | outcome [5] | outcome [6] | outcome [7] | outcome [8]

CCCCCN1CCC(NS(=O)(=O)c2cccc(C(=O)Nc3ccc(Cl)cc3)c2)CC1
active: growth inhibition [4] 88%
inactive: growth inhibition [1] 29% | inhibition [2] 24% | inhibition [3] -3% | outcome [5] | outcome [6] | outcome [7] | outcome [8]

COc1ccc2nccc(NN=Cc3ccc(F)cc3)c2c1
active: growth inhibition [1] 54% | growth inhibition [4] 98%
inactive: inhibition [2] 2% | inhibition [3] -2% | outcome [5] | outcome [6] | outcome [7] | outcome [8]

COc1cc(C(=O)N2COCC(CCCN3CCC(N4CCCC4)CC3)(c3ccc(Cl)c(Cl)c3)C2)cc(OC)c1OC (stereo unspecified)
inactive: inhibition [2] 5% | inhibition [3] -1% | outcome [5] | outcome [6] | outcome [7] | outcome [8]
active: growth inhibition [1] 70% | growth inhibition [4] 95%

CCN(CC)CCOC(=O)c1ccc(NC(=O)c2cn(-c3ccccc3)nc2-c2cccs2)cc1
active: growth inhibition [1] 59% | growth inhibition [4] 100%
inactive: inhibition [2] 25% | inhibition [3] 3% | outcome [5] | outcome [6] | outcome [7] | outcome [8]

Cc1cccc2[nH]c(-c3cccc(-c4ccc(CNCCCN5CCCC5=O)cc4)c3)nc12
inactive: growth inhibition [1] 38% | inhibition [2] 5% | inhibition [3] 2% | outcome [5] | outcome [6] | outcome [7] | outcome [8]
active: growth inhibition [4] 101%

Cc1cc(N[C@@H](CC(C)C)C(=O)NCCc2ccccc2)nc(NCCc2cccs2)n1
inactive: growth inhibition [1] 16% | inhibition [2] 0% | inhibition [3] -3% | outcome [5] | outcome [6] | outcome [7] | outcome [8]
active: growth inhibition [4] 89%

Cc1ccc(Nc2nc(N)c3ccccc3n2)cc1
inactive: growth inhibition [1] 12% | inhibition [2] 9% | inhibition [3] 8% | outcome [5] | outcome [6] | outcome [7] | outcome [8]
active: growth inhibition [4] 94%

CNC(=O)COC(=O)c1c2c(nc3ccccc13)C(=Cc1ccc3c(c1)OCO3)CCC2
inactive: growth inhibition [1] 36% | inhibition [2] 7% | inhibition [3] -2% | outcome [5] | outcome [6] | outcome [7] | outcome [8]
active: growth inhibition [4] 83%

Clc1ccc(OCc2ccccc2)c(-c2nc(-c3nc4ncc(Br)cc4[nH]3)cs2)c1
inactive: inhibition [2] -7% | inhibition [3] -2% | outcome [5] | outcome [6] | outcome [7] | outcome [8]
active: growth inhibition [1] 77% | growth inhibition [4] 101%

CC(C)(C)Nc1nc(Nc2cccc([N+](=O)[O-])c2)nc(-n2ccnc2)n1
inactive: growth inhibition [1] 41% | inhibition [2] 10% | inhibition [3] -9% | outcome [5] | outcome [6] | outcome [7] | outcome [8]
active: growth inhibition [4] 98%

O=[N+]([O-])c1ccc(C(O)CNCCc2ccccc2)cc1OCc1ccccc1 (stereo unspecified)
active: growth inhibition [1] 67% | growth inhibition [4] 94%
inactive: inhibition [2] -6% | inhibition [3] -1% | outcome [5] | outcome [6] | outcome [7] | outcome [8]

CCCCCN(C(=O)Nc1cc(C(F)(F)F)cc(C(F)(F)F)c1)C(C)c1nc2ccccc2c(=O)n1CC (stereo unspecified)
inactive: inhibition [2] -3% | inhibition [3] 3% | outcome [5] | outcome [6] | outcome [7] | outcome [8]
active: growth inhibition [1] 101% | growth inhibition [4] 100%

N#Cc1ccc(N(CCOC(=O)c2ccccc2)Cc2ccccc2C(F)(F)F)cc1C(F)(F)F
inactive: inhibition [2] 6% | inhibition [3] -1% | outcome [5] | outcome [6] | outcome [7] | outcome [8]
active: growth inhibition [1] 67% | growth inhibition [4] 92%

CCN1CCN(c2cc(C)c3cc(NC(=O)c4cc(OC)cc(OC)c4)ccc3n2)CC1
active: growth inhibition [1] 90% | growth inhibition [4] 102%
inactive: inhibition [2] 0% | inhibition [3] 4% | outcome [5] | outcome [6] | outcome [7] | outcome [8]

CCCCc1ccc(CCNCCCCCCNCCc2ccc(O)c(O)c2)cc1
active: growth inhibition [4] 100%
inactive: growth inhibition [1] -1% | inhibition [2] 45% | inhibition [3] 5% | outcome [5] | outcome [6] | outcome [7] | outcome [8]

COc1ccccc1C1CCN(Cc2csc(NC(=O)c3ccc(-c4ccc(C(F)(F)F)cc4)cc3)n2)CC1
inactive: growth inhibition [1] 23% | inhibition [3] -2% | outcome [5] | outcome [6] | outcome [7] | outcome [8]
active: inhibition [2] 62% | growth inhibition [4] 85%

O=C(Nc1cccc(-c2cccc(CN3CCCC3)c2)c1)c1cccc(Cl)c1
active: growth inhibition [4] 89%
inactive: growth inhibition [1] 30% | inhibition [2] 44% | inhibition [3] -2% | outcome [5] | outcome [6] | outcome [7] | outcome [8]

CCOc1c(Br)cc(C)cc1CNCCCNc1nc2ccccc2[nH]1
active: growth inhibition [4] 93%
inactive: growth inhibition [1] 5% | inhibition [2] 24% | inhibition [3] 6% | outcome [5] | outcome [6] | outcome [7] | outcome [8]

c1cc(CN2CCCCC2)cc(-c2csc(-c3nc4ccccc4[nH]3)c2)c1
inactive: growth inhibition [1] 16% | inhibition [2] 26% | inhibition [3] 4% | outcome [5] | outcome [6] | outcome [7] | outcome [8]
active: growth inhibition [4] 90%

O=C(NCC1CCN(CCN2CCC(c3cn(CCO)c4ccccc34)CC2)CC1)c1ccc(-c2ccc(C(F)(F)F)cc2)cc1
active: growth inhibition [1] 100% | inhibition [2] 100% | growth inhibition [4] 101%
inactive: inhibition [3] 0% | outcome [5] | outcome [6] | outcome [7] | outcome [8]
